Measured values from PubChem BioAssay (NCATS).
Results filed as inconclusive are left out. Activity calls are given as the source filed them. Calls follow the shape of the dose curve; as a rule, active = well fitted inhibition curve with a large enough effect; inconclusive = small, poorly fitted or top-dose-only effect; inactive = no such curve, though single readings can be large or run the other way.

assay: qHTS for Inhibitors of the Aldehyde Dehydrogenase Family (ALDH1A2, ALDH1A3, ALDH2, ALDH3A1) (AID 2061307); conditions: ALDH inhibition qHTS; series mostly up to 50.3 µM; activity change, negative = inhibition: at the top concentration; also: nearly all actives have a fitted effect of over 50% in size; as to Potency: test system not described further here
% is scaled to controls: 0 for no effect and ±100 for the full control effect; potency is read from the fitted curve at half-maximal effect.

SMILES	activity change, negative = inhibition	Potency
NC(=O)c1ccc(OCc2nc(-c3ccc(C(F)(F)F)cc3)no2)cc1	-8.7% [at 34.4 µM] (inactive)	
C=CCn1c(Sc2ncc(C#N)cc2Cl)nnc1-c1ccccc1F	-64.2% [at 34.4 µM] (inactive)	
COc1ccc(C2Nc3c(OC)ccc(OC)c3C(=O)N2Cc2ccccc2)cc1COc1ccc(NC(C)=O)cc1 (stereo not given)		2.83 µM (active)
Cc1cc(Cl)ccc1-n1c(CCC(=O)O)ccc1-c1cccs1		12.7 µM (active)
CCN1C(=O)c2ccccc2S(=O)c2ccc(C(=O)NCc3cccc(-c4ccccc4)c3)cc21 (stereo not given)		22.5 µM (active)
CCOC(=O)N1CCN(Cc2nc3cc(NC(=O)CC(C)C)ccc3n2C(C)C)CC1	-6.69% (inactive)	
CCn1nc(C)c(CNc2ccc(S(N)(=O)=O)cc2C#N)c1C	-34.8% [at 34.4 µM] (inactive)	
CN1CCC(CNCc2nccc3c(=O)[nH]c(COc4ccc(Cc5ccccc5)cc4)nc23)C1 (stereo not given)	582% (inactive)	
COc1ccc(-n2c(C)c(C(C)=O)c3cc(OC)ccc32)cc1	1.19% [at 34.4 µM] (inactive)	
Clc1ccc(Cn2cnc3ccccc32)cc1		14.1 µM (active)
C=CCOc1c(Cl)cc(CNc2ccc(N(C)C)cc2)cc1OC		0.449 µM (active)
Cc1ccc2c(=O)cc(C(=O)Nc3cccc(C(F)(F)F)c3)oc2c1C	-11.4% [at 34.4 µM] (inactive)	
N#Cc1cccc(-c2ccc3nc(-c4ccccc4)cn3c2)c1	-1.96% [at 34.4 µM] (inactive)	
COc1cc(O)c(C(CC(=O)N2CC(C)CC(C)C2)c2cccc(NS(C)(=O)=O)c2)c(OC)c1 (stereo not given)		3.66 µM (active)
COc1ccc(-n2c(C)c(C(C)=O)c3cc(OC(=O)c4ccco4)ccc32)cc1	13.3% [at 34.4 µM] (inactive)	
COc1ccc(-n2c(CSCc3ccccc3)c(C(C)=O)c3cc(O)ccc32)cc1	1.96% [at 34.4 µM] (inactive)	
Cc1ccc(NC(=O)Cc2c(C)nn(C)c2C)cc1F		10 µM (active)
O=C(NCc1ccccc1Cl)c1csc(N2CCN(c3ccc(F)cc3)CC2)n1		2.51 µM (active)
CC(=O)Nc1ccc(NC(=O)c2sc(COc3ccc(F)cc3)nc2C)cc1	-19.1% [at 34.4 µM] (inactive)	
O=C(Nc1ccc(-c2nnc3n2CCCC3)cc1)Nc1ccccc1Br		8.91 µM (active)

SMILES	activity change, negative = inhibition	Potency
CCOc1ccc(NC(=O)CSCC(=O)Nc2ccc(C)cc2)cc1	-9.3% (inactive)	
CC(C)Oc1ccccc1NC(=O)N1CCN(c2ccccc2)CC1	-14.5% [at 34.4 µM] (inactive)	
O=C(Nc1nc2ccc(Cl)cc2s1)c1cc(=O)c2ccccc2o1	-34.5% [at 34.4 µM] (inactive)	
Cc1ccc(CNS(=O)(=O)c2ccc3c(c2)CN(C(=O)c2cccnc2)CC3)o1	-26% [at 34.4 µM] (inactive)	
CC1(C)c2nc(-c3ccc(F)cc3)c(Nc3ccc(F)cc3)n2CCN1C(=O)CN	-23.2% (inactive)	
COc1ccccc1-c1noc(CNc2cccc(C#N)c2)n1	-37.6% [at 34.4 µM] (inactive)	
COc1cccc(-c2nc(CNc3cccc(C(C)=O)c3)cs2)c1		10 µM (active)
O=C1CC(c2c(F)cccc2F)c2sc(N3CCOCC3)nc2N1 (stereo not given)		11.3 µM (active)
O=C(N/N=C/c1ccc(Sc2cccc3cccnc23)o1)c1cccc(F)c1		7.12 µM (active)
O=C(CNc1cccc(S(=O)(=O)N2CCOCC2)c1)Nc1ccc(OC(F)(F)F)cc1		1.27 µM (active)
COc1ccc(-n2ccc(C(=O)Nc3cccnc3OC)n2)cc1	-82.8% [at 34.4 µM] (inactive)	
Fc1cccc(F)c1CNCc1cccnc1-n1cccn1		3.98 µM (active)
N#Cc1ccc(NC(=O)Cn2cnc3ccccc3c2=O)cc1	-22.5% [at 34.4 µM] (inactive)	
Cc1ccc(-c2cc(C(=O)O)c3cccc(C)c3n2)cc1		7.12 µM (active)
COc1ccc(N2CCN(C(=O)c3cnc(N4CCCCC4)c4ccccc34)CC2)cc1	-30% (inactive)	
COCc1ccc(-c2nn(Cc3ccccc3)c3ccccc23)o1		11.3 µM (active)
COc1ccccc1C(=O)Nc1nnc(SCc2cc(=O)c3ccccc3[nH]2)s1		3.98 µM (active)
CCOCCNC(=O)N1CCN(c2nc(C)cs2)CC1		14.1 µM (active)
COc1ccc(F)cc1NC(=O)Cc1csc(-c2ccccc2Cl)n1	-58.1% [at 34.4 µM] (inactive)	
COc1ccc(C(=O)N=Nc2c(O)n(Cc3c(Cl)cccc3Cl)c3ccccc23)cc1	53.1% (inactive)	
